Experimental findings from the supplement of paper PMC10849652 are described below.

Targets with a hit are over-represented here; the source holds about 7,900 in all. About 0.6% of all pairs of compound and target were hits. A number with no mark means an inactive call.

Sequence of UniProt O43513 (O43513 whole entry, looked up): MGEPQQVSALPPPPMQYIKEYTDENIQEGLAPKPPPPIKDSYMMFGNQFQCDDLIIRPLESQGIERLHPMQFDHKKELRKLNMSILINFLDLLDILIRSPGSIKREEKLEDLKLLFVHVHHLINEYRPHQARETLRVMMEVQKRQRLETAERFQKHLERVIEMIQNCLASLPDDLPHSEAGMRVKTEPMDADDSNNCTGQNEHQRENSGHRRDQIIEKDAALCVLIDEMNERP
Sequence of UniProt Q9NQX7 (Q9NQX7 whole entry, looked up): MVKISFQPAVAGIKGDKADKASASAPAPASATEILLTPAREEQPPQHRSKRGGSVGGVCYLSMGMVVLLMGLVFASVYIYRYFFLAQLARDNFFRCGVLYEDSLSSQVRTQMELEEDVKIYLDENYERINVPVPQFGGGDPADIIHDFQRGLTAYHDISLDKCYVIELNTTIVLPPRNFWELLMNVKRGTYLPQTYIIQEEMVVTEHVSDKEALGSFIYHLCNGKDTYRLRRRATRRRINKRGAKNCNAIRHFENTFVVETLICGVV
Sequence of UniProt O95373 (O95373 whole entry, looked up): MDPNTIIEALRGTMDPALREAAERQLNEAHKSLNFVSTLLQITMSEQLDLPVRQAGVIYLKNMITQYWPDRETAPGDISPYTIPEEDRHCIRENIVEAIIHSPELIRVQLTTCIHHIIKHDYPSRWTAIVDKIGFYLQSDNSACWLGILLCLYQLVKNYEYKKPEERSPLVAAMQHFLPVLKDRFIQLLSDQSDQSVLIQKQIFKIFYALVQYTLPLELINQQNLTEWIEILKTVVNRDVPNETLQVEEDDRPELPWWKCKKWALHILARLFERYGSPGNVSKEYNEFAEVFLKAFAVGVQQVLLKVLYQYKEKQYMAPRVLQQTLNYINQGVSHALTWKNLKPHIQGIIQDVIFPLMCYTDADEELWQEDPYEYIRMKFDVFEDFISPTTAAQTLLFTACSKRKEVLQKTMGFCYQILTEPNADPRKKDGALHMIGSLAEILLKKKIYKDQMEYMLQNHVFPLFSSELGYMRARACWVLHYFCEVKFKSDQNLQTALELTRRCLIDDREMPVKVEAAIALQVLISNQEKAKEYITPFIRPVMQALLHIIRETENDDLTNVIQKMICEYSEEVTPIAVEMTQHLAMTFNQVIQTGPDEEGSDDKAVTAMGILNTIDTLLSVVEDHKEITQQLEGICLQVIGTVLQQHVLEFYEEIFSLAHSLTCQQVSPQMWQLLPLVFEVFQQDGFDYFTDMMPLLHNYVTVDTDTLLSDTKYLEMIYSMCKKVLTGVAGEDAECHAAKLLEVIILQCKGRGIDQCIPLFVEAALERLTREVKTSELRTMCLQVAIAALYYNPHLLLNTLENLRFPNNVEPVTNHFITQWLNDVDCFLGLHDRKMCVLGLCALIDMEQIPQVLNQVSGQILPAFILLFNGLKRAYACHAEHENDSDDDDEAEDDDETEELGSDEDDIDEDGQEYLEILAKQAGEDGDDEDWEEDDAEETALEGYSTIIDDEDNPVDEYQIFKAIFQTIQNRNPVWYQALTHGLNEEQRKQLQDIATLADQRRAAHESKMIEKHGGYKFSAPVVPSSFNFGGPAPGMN
Sequence of UniProt Q9H3U5 (Q9H3U5 whole entry, looked up): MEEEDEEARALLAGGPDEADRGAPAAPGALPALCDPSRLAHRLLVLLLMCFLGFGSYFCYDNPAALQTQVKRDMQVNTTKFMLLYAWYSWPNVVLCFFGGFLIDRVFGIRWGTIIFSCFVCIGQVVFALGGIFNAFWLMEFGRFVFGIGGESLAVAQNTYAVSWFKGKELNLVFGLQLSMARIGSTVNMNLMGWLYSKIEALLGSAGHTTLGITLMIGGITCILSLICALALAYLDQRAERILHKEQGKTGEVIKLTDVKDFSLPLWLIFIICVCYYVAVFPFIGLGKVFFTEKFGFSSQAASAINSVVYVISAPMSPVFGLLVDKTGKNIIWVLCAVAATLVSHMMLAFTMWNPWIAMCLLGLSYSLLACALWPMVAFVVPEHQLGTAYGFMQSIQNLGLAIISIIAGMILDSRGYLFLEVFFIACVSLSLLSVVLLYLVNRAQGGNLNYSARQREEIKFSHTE
Sequence of UniProt Q9Y2U8 (Q9Y2U8 whole entry, looked up): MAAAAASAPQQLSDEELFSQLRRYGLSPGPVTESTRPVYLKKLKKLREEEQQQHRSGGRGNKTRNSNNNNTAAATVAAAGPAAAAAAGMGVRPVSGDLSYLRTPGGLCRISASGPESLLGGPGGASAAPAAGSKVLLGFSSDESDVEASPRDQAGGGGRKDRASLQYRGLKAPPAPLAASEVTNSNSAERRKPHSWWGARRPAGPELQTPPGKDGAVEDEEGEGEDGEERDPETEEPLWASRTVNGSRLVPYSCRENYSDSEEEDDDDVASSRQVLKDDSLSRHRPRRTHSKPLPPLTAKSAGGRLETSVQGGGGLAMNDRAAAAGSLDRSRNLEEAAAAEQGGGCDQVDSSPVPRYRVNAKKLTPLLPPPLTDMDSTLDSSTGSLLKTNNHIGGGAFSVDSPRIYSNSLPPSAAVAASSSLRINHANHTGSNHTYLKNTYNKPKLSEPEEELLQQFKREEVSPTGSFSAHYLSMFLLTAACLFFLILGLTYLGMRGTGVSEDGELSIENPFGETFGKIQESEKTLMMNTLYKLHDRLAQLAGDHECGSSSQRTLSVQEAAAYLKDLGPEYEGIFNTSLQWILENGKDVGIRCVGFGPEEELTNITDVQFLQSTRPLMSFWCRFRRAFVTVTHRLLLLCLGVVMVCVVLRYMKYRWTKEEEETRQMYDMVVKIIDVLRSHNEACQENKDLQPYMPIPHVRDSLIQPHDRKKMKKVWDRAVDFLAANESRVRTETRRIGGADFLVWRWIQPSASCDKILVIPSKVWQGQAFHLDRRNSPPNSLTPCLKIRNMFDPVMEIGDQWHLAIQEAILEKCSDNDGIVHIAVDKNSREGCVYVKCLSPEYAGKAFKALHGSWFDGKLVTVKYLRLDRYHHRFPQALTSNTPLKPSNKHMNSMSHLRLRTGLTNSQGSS
Sequence of UniProt Q92615 (Q92615 whole entry, looked up): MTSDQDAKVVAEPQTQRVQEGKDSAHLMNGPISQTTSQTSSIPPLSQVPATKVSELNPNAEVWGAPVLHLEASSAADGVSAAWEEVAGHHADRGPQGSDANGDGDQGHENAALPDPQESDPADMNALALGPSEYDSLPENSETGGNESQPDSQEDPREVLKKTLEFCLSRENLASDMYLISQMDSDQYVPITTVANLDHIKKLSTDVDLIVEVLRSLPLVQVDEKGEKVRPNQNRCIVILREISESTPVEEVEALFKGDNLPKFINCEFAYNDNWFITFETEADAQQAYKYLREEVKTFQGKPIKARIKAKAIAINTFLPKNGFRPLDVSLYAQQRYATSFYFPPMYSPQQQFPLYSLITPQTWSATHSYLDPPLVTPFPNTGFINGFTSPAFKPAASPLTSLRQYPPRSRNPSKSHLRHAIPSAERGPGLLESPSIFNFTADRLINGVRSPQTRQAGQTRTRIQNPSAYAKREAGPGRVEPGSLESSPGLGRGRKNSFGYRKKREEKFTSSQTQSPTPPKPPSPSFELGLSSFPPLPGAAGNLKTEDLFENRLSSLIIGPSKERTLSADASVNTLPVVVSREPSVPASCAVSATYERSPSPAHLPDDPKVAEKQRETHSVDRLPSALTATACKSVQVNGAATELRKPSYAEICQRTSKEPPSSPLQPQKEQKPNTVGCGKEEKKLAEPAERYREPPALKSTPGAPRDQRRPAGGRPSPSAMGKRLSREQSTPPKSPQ
Sequence of UniProt Q9HCC0 (Q9HCC0 whole entry, looked up): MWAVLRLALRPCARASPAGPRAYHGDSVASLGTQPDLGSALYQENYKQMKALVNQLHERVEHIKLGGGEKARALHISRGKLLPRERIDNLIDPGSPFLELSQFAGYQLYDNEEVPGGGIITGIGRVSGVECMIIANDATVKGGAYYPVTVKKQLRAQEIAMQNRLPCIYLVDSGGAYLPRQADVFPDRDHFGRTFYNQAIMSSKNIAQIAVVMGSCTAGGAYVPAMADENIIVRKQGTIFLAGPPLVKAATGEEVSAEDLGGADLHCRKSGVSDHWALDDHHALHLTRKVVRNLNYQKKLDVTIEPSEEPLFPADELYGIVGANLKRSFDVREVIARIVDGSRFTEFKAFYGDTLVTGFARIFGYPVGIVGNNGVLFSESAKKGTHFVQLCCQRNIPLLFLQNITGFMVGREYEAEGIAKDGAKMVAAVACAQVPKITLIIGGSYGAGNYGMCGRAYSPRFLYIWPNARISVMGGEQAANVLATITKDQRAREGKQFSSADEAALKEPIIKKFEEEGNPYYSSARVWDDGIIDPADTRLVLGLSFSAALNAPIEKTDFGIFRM
Sequence of UniProt P36507 (P36507 whole entry, looked up): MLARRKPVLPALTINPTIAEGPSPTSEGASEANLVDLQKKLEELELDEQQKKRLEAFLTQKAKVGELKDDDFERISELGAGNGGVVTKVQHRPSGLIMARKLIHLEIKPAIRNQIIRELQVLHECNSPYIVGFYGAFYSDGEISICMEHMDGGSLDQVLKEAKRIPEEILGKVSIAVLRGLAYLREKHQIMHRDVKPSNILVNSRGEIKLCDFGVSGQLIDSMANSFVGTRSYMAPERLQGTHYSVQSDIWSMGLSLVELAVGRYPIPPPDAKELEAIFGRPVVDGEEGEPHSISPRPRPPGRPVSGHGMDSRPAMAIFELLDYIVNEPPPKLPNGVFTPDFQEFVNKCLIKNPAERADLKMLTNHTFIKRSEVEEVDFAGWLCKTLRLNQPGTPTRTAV
Sequence of UniProt Q9UPY8 (Q9UPY8 whole entry, looked up): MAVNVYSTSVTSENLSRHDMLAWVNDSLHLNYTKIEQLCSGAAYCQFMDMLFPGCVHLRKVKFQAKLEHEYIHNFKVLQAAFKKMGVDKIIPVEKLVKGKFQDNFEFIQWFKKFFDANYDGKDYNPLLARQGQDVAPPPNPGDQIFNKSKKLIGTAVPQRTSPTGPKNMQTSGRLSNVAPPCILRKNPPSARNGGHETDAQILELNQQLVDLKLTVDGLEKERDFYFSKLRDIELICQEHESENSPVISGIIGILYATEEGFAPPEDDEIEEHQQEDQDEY

Compound in the assay: CC1=C2C(=CC=C1)N=C(N(C2=O)C3=CC=CC=C3C)CN4C=NC5=C(N=CN=C54)N
Briefly: log2 fold change, soluble protein after heating vs DMSO (PISA); higher = thermal stabilisation; K562 cells, 10 uM, 30 min; active = over 0.2 and 3.5 SD of the protein, either way, in both replicates (recomputed). A digest of the protocol:
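K562 cells at 2×10^6 cells/mL were treated with 10 μM compound for 30 min. Aliquots were heated for 3 min across 48°C-58°C, pooled, and extracted in PBS with 0.5% NP-40 at 4°C; soluble protein was the supernatant after 21,000xg for 90 min. Soluble protein was quantified by TMTpro 16plex LC-MS/MS with channel sums equalised, and reported as log2 fold change in thermal stability against DMSO controls, with values from duplicates.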
With LEO1 (UniProt Q8WVC0), the log2 fold change was -0.009.

Regarding LRFN1 (UniProt Q9P244), the log2 fold change was 0.042. For LNPK (UniProt Q9C0E8), the log2 fold change is 0.009.

Turning to MASTL (UniProt Q96GX5), the log2 fold change was 0.009. In the case of LGALS8 isoform 2 (UniProt O00214) it was -0.166. With MBLAC1 (UniProt A4D2B0), the log2 fold change was -0.064.

For MIEF1 (UniProt L0R8F8), the log2 fold change was 0.039. Then METTL18 (UniProt O95568), with 0.061. Then LMNA (UniProt P02545), with -0.044; and KPNB1 (UniProt Q14974), with -0.024; and KDM5D isoform 3 (UniProt Q9BY66), with 0.102. In the case of MED1 (UniProt Q15648) it was 0.03. As for MAD2L1 (UniProt Q13257), the log2 fold change was 0.067. In the case of ITM2B (UniProt Q9Y287), the log2 fold change is 0.061.

As for MAP2K2 (UniProt P36507), the log2 fold change was 0.073. In the case of MED8 isoform 2 (UniProt Q96G25) it was -0.381 (active); in that of KLHDC4 (UniProt Q8TBB5), -0.165; in that of LEMD3 (UniProt Q9Y2U8), 0.119. For the target MARK2 (UniProt E9PC69), the log2 fold change was 0.174. In the case of METAP1D (UniProt Q6UB28) it was 0.083; in that of MAP4K5 (UniProt Q9Y4K4), 0.107.

As for KLHL18 (UniProt O94889), the log2 fold change is 0.135. On to MARK3 (UniProt P27448), for which the log2 fold change is 0.104. With MAP2K3 isoform 3 (UniProt P46734), the log2 fold change is 0.05. Consider MED7 (UniProt O43513), for which the log2 fold change is 0.017. Then IGFBP4 (UniProt P22692), with 0.087; and MAPRE3 (UniProt Q9UPY8), with 0.026. Then KCT2 (UniProt Q8NC54), with -0.01; and MAGOHB (UniProt Q96A72), with 0.079. In the case of LARP4B (UniProt Q92615) it was 0; in that of MCCC2 (UniProt Q9HCC0), -0.027. As for KPNA4 (UniProt O00629), the log2 fold change was 0.035. For the target ITM2C (UniProt Q9NQX7), the log2 fold change is 0.122. As for MFSD1 isoform 6 (UniProt Q9H3U5), the log2 fold change is 0.043. In the case of MED16 (UniProt Q9Y2X0), the log2 fold change was 0.043. In the case of LONP2 (UniProt Q86WA8) it was 0.02. For LSS (UniProt P48449), the log2 fold change is 0.127. In the case of IPO7 (UniProt O95373) it was 0.069.
